Key:
Experiment in all cases: PBM binding z-score (relative to random genomic background probes); higher = stronger binding; sequences stand for … in GC…GCGATTGACAGCGTAGAATGAAGG
[1] = test system: RARb homodimer (NR concentration 270 nM)
Method in brief: (§1)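 Ligand-free nuclear receptor dimers were applied to custom Agilent 4×180K protein-binding microarrays whose double-stranded probes carried direct-repeat seeds, single-nucleotide variants, half-site ablations and random human genomic background sequences in 34-nt variable regions. Incubation lasted 1 h. Binding z-scores were computed against the random background probes from regression-normalized fluorescence.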

[2] = test system: RARg:RXRa (NR concentration 270 nM, RXRa partner concentration 90 nM)
Method in brief: as §1

[3] = test system: RARg homodimer (NR concentration 270 nM)
Method in brief: as §1

[4] = test system: RXRa DBDmut IVT, anti-RXR (DBD mutation: RXRa K156A/R161A, NR concentration 90 nM)
Method in brief: as §1

[5] = test system: RXRa homodimer (NR concentration 180 nM)
Method in brief: as §1

[6] = test system: THRa:RXRa (NR concentration 90 nM, RXRa partner concentration 90 nM)
Method in brief: as §1

[7] = test system: THRa homodimer (NR concentration 90 nM)
Method in brief: as §1

[8] = test system: VDR homodimer (NR concentration 270 nM)
Method in brief: as §1

Row | Sequence | PBM binding z-score [1] | PBM binding z-score [2] | PBM binding z-score [3] | PBM binding z-score [4] | PBM binding z-score [5] | PBM binding z-score [6] | PBM binding z-score [7] | PBM binding z-score [8]
1 | TCTAGTTGGTCACGGTGGTCACACACGACGGGTA | 1.58 | 1.53 | 1.77 | 0.312 | 0.842 | 0.234 | 0.0512 | -0.372
2 | GCTGCTAGGTCAGGTTGTTCAGCTAACGGGTACG | 2.56 | 2.2 | 3.13 | 0.777 | 0.914 | 1.71 | 0.779 | 0.556
3 | TCACGGAGGACACGAAGGTCAGAGCTTTCCAGAG | 3.7 | 3.41 | 3.86 | 0.991 | 1.91 | 2.73 | 0.917 | 1.42
4 | CCGACTGGGACAGAAAGGTTACCATACCATCCGG | 2.12 | 1.37 | 0.963 | -0.641 | 1.61 | 1.19 | -0.195 | -0.17
5 | GATACAGGGTCAGCTAGAGGCTAGAGTATGGAAA | 2.76 | 5.74 | 4.56 | 0.988 | 4.23 | 2.86 | 0.194 | 0.266
6 | CCTAGCAGGCCAATCTGGGTCACACAAGGCTTGA | 2.53 | 1.61 | 1.82 | 0.0737 | 1.63 | 3.99 | 0.9 | 0.17
7 | CGAACTCGGTCAGAACAGGACAGTGAAGGATGAT | 1.03 | 1.4 | 1.81 | 0.172 | 0.348 | 1.78 | -0.368 | 0.368

From the supplement of paper PMC6555819
